These results are taken from PMC11062922 (Nature Chemical Biology, 2023).

Like-named read-outs stand apart in the source and are kept apart here.

What all share (design): species or system human, MV4-11 + K-562 + COLO205 + SK-N-BE2 + OVCAR-8
One assay has as its system CSNK1A1. Conditions: read-out: apparent Kd; compound concentrations: 100 nM and 1000 nM (sheet 'Samples'), CATDS: 5.98984637657098E-2; n = 1.
The next assay deals with CSNK1D. Conditions: read-out: apparent Kd, compound concentrations: 100 nM and 1000 nM (sheet 'Samples'), n = 1.
Another assay concerns CSNK1E. To be noted: read-out: apparent Kd, compound concentrations: 100 nM and 1000 nM (sheet 'Samples'), n = 1.
For another assay, the system named is MAPK10. Conditions: read-out: apparent Kd, compound concentrations: 100 nM and 1000 nM (sheet 'Samples'), n = 1.
A further assay deals with MAPK11. To be noted: read-out: apparent Kd; compound concentrations: 100 nM and 1000 nM (sheet 'Samples'), CATDS: 7.8830615244885299E-2; n = 1.
Another assay has as its system MAPK14. To be noted: read-out: apparent Kd, compound concentrations: 100 nM and 1000 nM (sheet 'Samples'), n = 1.
A further assay concerns MAPK8. Conditions: read-out: apparent Kd; compound concentrations: 100 nM and 1000 nM (sheet 'Samples'), CATDS: 4.9540433468536101E-2; n = 1.
For another assay, the system named is MAPK9. To be noted: read-out: apparent Kd, compound concentrations: 100 nM and 1000 nM (sheet 'Samples'), n = 1.
For the next assay, the system named is NLK. To be noted: read-out: apparent Kd; compound concentrations: 100 nM and 1000 nM (sheet 'Samples'), CATDS: 7.7822094948188494E-2; n = 1.
A further assay concerns RIPK2. To be noted: read-out: apparent Kd; compound concentrations: 100 nM and 1000 nM (sheet 'Samples'), CATDS: 6.8515245953885195E-2; n = 1.
For another assay, the system named is RIPK3. Conditions: read-out: apparent Kd; compound concentrations: 100 nM and 1000 nM (sheet 'Samples'), CATDS: 4.8358331607940903E-2; n = 1.
In the next assay the test system is CLK4. To be noted: read-out: apparent Kd, n = 1.
The next assay concerns ILK. To be noted: read-out: apparent Kd; compound concentrations: 100 nM and 1000 nM (sheet 'Samples'), CATDS: 0.22050260792915999; n = 1.
Another assay concerns IRAK3. Conditions: read-out: apparent Kd; compound concentrations: 100 nM and 1000 nM (sheet 'Samples'), CATDS: 0.257263100547858; n = 1.
In the next assay the test system is RET. Conditions: read-out: apparent Kd; compound concentrations: 100 nM and 1000 nM (sheet 'Samples'), CATDS: 0.29305960370360601; n = 1.
In a further assay the test system is NQO2. To be noted: read-out: apparent Kd; compound concentrations: 100 nM and 1000 nM (sheet 'Samples'), CATDS: 0.189684513322773; n = 1.
The next assay concerns PIK3CD. Conditions: read-out: apparent Kd, compound concentrations: 100 nM and 1000 nM (sheet 'Samples'), n = 1.
A further assay relates to CLK1. To be noted: read-out: apparent Kd, n = 1.
The next assay has as its system NEK3. To be noted: read-out: apparent Kd; compound concentrations: 100 nM and 1000 nM (sheet 'Samples'), CATDS: 0.168041576676878; n = 1.
The subject of another assay is PIK3CG. To be noted: read-out: apparent Kd; compound concentrations: 100 nM and 1000 nM (sheet 'Samples'), CATDS: 0.474922434423799; n = 1.
In the next assay the test system is MAPKAPK2. Conditions: read-out: apparent Kd; compound concentrations: 100 nM and 1000 nM (sheet 'Samples'), CATDS: 0.19368451795267799; n = 1.
The next assay has as its system MERTK. To be noted: read-out: apparent Kd; compound concentrations: 100 nM and 1000 nM (sheet 'Samples'), CATDS: 0.12955803655980599; n = 1.
Another assay concerns GSK3A. To be noted: read-out: apparent Kd; compound concentrations:100 nM and 1000 nM (sheet 'Samples'); n = 1.
Another assay relates to GSK3B. To be noted: read-out: apparent Kd; compound concentrations:100 nM and 1000 nM (sheet 'Samples'); n = 1.
[1] abbreviates: compound concentrations:100 nM and 1000 nM (sheet 'Samples').

On to `CN1CCC(n2cnc(-c3ccc(F)cc3)c2-c2ccnc(Nc3ccccc3)n2)CC1` [SB-236687], for which the potency estimated from few doses is 341 nM in the assay on CSNK1A1; 30.3 nM with CSNK1D (CATDS: 0.13245154437339501); 66.2 nM in the assay with CSNK1E (CATDS: 9.7404692081277694E-2); 79 nM in the assay on MAPK10 (CATDS: 9.1300875893450595E-2); 122 nM with MAPK11; 6.98 nM in the assay on MAPK14 (CATDS: 0.23867511815935299). Moreover, the potency estimated from few doses is 1080 nM in the assay with MAPK8; 112 nM with MAPK9 (CATDS: 8.0964581891509499E-2); 127 nM with NLK; 196 nM in the assay with RIPK2; 1330 nM in the assay with RIPK3.
For the compound `COc1cc(/C=N/Nc2ncnc3c2cnn3C(C)C)ccc1O` [GW644007X], the potency estimated from few doses was 1750 nM in the assay on CLK4 (compound concentrations: 100 nM and 1000 nM (sheet 'Samples'), CATDS: 0.240063768784822); 2110 nM in the assay with ILK; 1520 nM with IRAK3; 1190 nM in the assay on RET.
Regarding `CCCCc1nn2ncccc2c1-c1ccnc(NC2CC2)n1` [GW684374X], the potency estimated from few doses in the assay with CSNK1D (CATDS: 0.183460166751924) was 702 nM; in the assay with CSNK1E (CATDS: 0.13214440190412699), 1590 nM; in the assay on MAPK10 (CATDS: 0.138963906660688) it was 1370 nM; in the assay on MAPK9 (CATDS: 0.12372123914536701), 1960 nM; in the assay with NQO2, 655 nM; in the assay on PIK3CD (CATDS: 0.41134743817449698), 178 nM.
Consider `CC(C)C(=O)N[C@@H]1CCN(C(=O)Nc2nc3c(s2)-c2nc(-c4ccccc4Cl)ncc2CC3)C1` [BI00047804], for which the potency estimated from few doses in the assay on CLK1 (compound concentrations: 100 nM and 1000 nM (sheet 'Samples'), CATDS: 0.240445755473225) is 416 nM; in the assay with CLK4 (compound concentrations: 100 nM and 1000 nM (sheet 'Samples'), CATDS: 0.26423272520910102) it was 334 nM; with NEK3 it was 1310 nM; in the assay on PIK3CG, 115 nM.
As for `COc1nccc(-c2c(-c3ccc(F)cc3)ncn2CCCN2CCOCC2)n1` [SB-282852], the potency estimated from few doses is 746 nM with CSNK1D (CATDS: 0.15826837082796799); 1580 nM in the assay with CSNK1E (CATDS: 0.12159851027947199); 722 nM in the assay on MAPK14 (CATDS: 0.160477931801707); 478 nM with MAPKAPK2; 1280 nM with MERTK; 128 nM in the assay on PIK3CD (CATDS: 0.42646415805735).
As to `COc1ccc(CSc2nnc(-c3ccc4ncsc4c3)o2)cc1C(F)(F)F` [TPKI-91], the potency estimated from few doses is 549 nM in the assay on CLK1 (setting [1]), 599 nM with CLK4 (setting [1]), 131 nM with GSK3A and 72.5 nM with GSK3B.
